# Assay results reported in PubChem BioAssay (Tox21).
# Inconclusive results are not listed. Values without a mark were called inactive. The call rests on the fitted dose curve; in most records, active means well fitted cell-killing curve with a large enough effect in the repeat runs; inconclusive means weak or mixed curves; inactive means flat fitted curve, though single readings scatter.
# Experiment: qHTS RealTime-Glo MT Cell Viability Assay in HepG2 cells - 24 hour (AID 1224867); further: nearly all actives have a fitted effect of over 50% in size
# Details: RealTime-Glo luminescence; series mostly up to 76.8 µM; activity change, negative = cytotoxicity: at the top concentration
# From the text: U.S. Tox21 Program National Center for Advancing Translational Sciences [NCATS] NIH Chemical Genomics Center [NCGC] U.S. Environmental Protection Agency [EPA] National Institutes of Environmental Health Sciences [NIEHS] National Toxicology Program [NTP] U.S. Food and Drug Administration [FDA] Tox21 Assay Overview: Measure of cell viability is critical in the cell-base assay. Analysis of cell viability is necessary for the characterization of cell responses to cytotoxic drugs and environmental stress. A RealTime-Glo MT Cell Viability Assay to monitor cell viability in real time of continues cell culture during 40 hours of compound treatment was used to screen Tox21 10K library compounds in HepG2 cells. The RealTime-Glo MT Cell Viability Assay is a nonlytic, homogeneous, bioluminescent method to measure cell viability in real time using a simple, plate-based method. The assay involves adding NanoLuc luciferase and a cell-permeant prosubstrate to cells in culture. Viable cells reduce the proprietary prosubstrate to generate a substrate for NanoLuc luciferase. This substrate diffuses from cells into the surrounding culture medium, where it is rapidly used by the NanoLuc Enzyme to produce a luminescent signal. The signal correlates with the number of viable cells, making the assay well suited for cytotoxicity studies.
# Tox21 Assay Protocol Summary: The mixture of HepG2 cell suspension and reagents were dispensed at 600cells/6 ul/well in 1536-well tissue culture treated black solid bottom plates using a Multidrop dispenser. After the assay plates were incubated at a 37 C/5% CO2 incubator for 5 hours, 23 nL of compounds dissolved in DMSO, positive and negative controls was transferred to the assay plate by a pintool work station. The plates were incubated at 37 C for 40 hours. The luminescence intensity were measured at 0h, 8h, 16h, 24h, 32h and 40h time points using ViewLux plate reader during compound treatment.
# On the % scale 0 is the no-effect control and ±100 the full control effect.
row,SMILES,"activity change, negative = cytotoxicity"
1,COCCOCCOCCOC,0.166%
2,CC(C)COC(=O)COc1ccc(Cl)cc1Cl,0.449%
3,Nc1cc(C(=O)O)ccc1Cl,1.98%
4,O=C(O)c1ccccc1C(=O)OCc1ccccc1,5.11%
5,Cc1oc(=O)oc1CN1CCN(c2cc3c(cc2F)c(=O)c(C(=O)O)c2n3C(C)S2)CC1 (stereo not given),0.145% [at 35.3 µM]
6,Cc1cc(O)c2c(c1)C(=O)c1cccc(O)c1C2=O,-0.934% [at 35.3 µM]
7,CCCCCCCC[Si](OCC)(OCC)OCC,2.01%
8,CCCCC(CC)C(=O)OC(C)C (stereo not given),0.723%
9,CCCCCN(CCCOC)C(=O)C(CCC(=O)O)NC(=O)c1ccc(Cl)c(Cl)c1 (stereo not given),4.72% [at 35.3 µM]
10,C=CCOc1c(Br)cc(C(C)(C)c2cc(Br)c(OCC=C)c(Br)c2)cc1Br,5.31% [at 35.3 µM]
11,OC(CCN1CCCCC1)(c1ccccc1)c1ccccc1,-1.94% [at 35.3 µM]
12,Nc1ccc(S(=O)(=O)NC(=O)c2ccccc2)cc1,0.266% [at 35.3 µM]
13,CCNC(=O)/C=C/c1cccc(Br)c1,0.793% [at 35.3 µM]
14,NS(=O)(=O)c1cc2c(cc1Cl)NC(C(Cl)Cl)NS2(=O)=O (stereo not given),0.232% [at 35.3 µM]
15,CC(=O)OC[C@H]1O[C@@H](OC(C)=O)[C@H](OC(C)=O)[C@@H]1OC(C)=O,2.42% [at 35.3 µM]
16,CC(=O)OCCCc1ccccc1,0.867%
17,c1ccc(CNc2ncnc3nc[nH]c23)cc1,-3.88%
18,CC(C)c1ccccc1O,2.93%
19,c1ccccc1,0.468%
20,Cc1cccc(Nc2ccncc2S(=O)(=O)NC(=O)NC(C)C)c1,3.55% [at 35.3 µM]

row,SMILES,"activity change, negative = cytotoxicity"
1,O=c1cc(O)c(Cl)c[nH]1,1.13% [at 35.3 µM]
2,COC(OC)C(C)c1ccccc1 (stereo not given),2.2%
3,Cc1ncc([N+](=O)[O-])n1CC(O)CCl (stereo not given),1.5% [at 35.3 µM]
4,CC(=O)OC(C)(C)Cc1ccccc1,-0.44%
5,Cc1nc([N+](=O)[O-])cn1-c1ccc([N+](=O)[O-])cc1,0.342% [at 35.3 µM]
6,CCC(=O)c1ccc(O)cc1,-0.71% [at 35.3 µM]
7,CC(CC(=O)O)CC(C)(C)C (stereo not given),1.27%
8,CCCCOC(=O)C(C)OC(=O)CCC (stereo not given),-1.02%
9,CCN1CN(CC)CN(CC)C1,1.47%
10,C=CC(C)(O)CC/C=C(\C)CC (stereo not given),4.06%
11,OC[C@@H](O)[C@H](O)[C@@H](O)[C@@H](O)CO,1.17%
12,Cc1cc(C)cc([N+](=O)[O-])c1,-0.276%
13,C1=CCC(c2ccccc2)CC1 (stereo not given),1.63%
14,CCCCC/C=C/CC(=O)OC,0.236%
15,CN[C@@H]1[C@H](O)[C@H](NC)[C@H]2O[C@@]3(O)C(=O)C[C@@H](C)O[C@H]3O[C@@H]2[C@H]1O,1.72% [at 35.3 µM]
16,CN[C@@H]1[C@@H](O)[C@@H](O[C@@H]2[C@H](O)[C@H](O[C@H]3OC(CN)=CC[C@H]3N)[C@@H](N)C[C@H]2N)OCC1(C)O (stereo not given in full),-0.106% [at 35.3 µM]
17,Oc1ccccc1Cc1ccccc1O,-13.1%
18,CC(=O)OCC(=O)[C@@]1(O)[C@H](OC(C)=O)C[C@H]2[C@@H]3CCC4=CC(=O)C=C[C@]4(C)[C@@]3(F)[C@@H](O)C[C@@]21C,-6.36% [at 35.3 µM]
19,COc1ccc(OC)c(NC(=O)CC(C)=O)c1,1.98%
20,CCCCCCCC/C=C\CCCCCCCC(=O)OC[C@@H](O)[C@H]1OC[C@H](O)[C@H]1O,2.68%
